Screening data from PubChem.
S2 tox – Viability Counterscreen for Primary qHTS for Inhibitors of ATXN expression | AID 651635, 2014 | Potency, µM (highest dose often 56.7 µM), usual class: cytotoxic | hit rate 0.49% among 400,000 | S2 cells (HEK-293 line with an ATXN2-luciferase reporter) viability, CellTiter-Fluor protease fluorescence, 24 h; further: nearly all actives have a fitted effect of over 40% in size
HepG2 tox – qHTS for Inhibitors of TGF-b: Cytotox Counterscreen; hit rate 0.76% among 410,000; AID 588856, 2011; Potency, µM (series often up to 46.1 µM), without a hit: at the top dose activity change, negative = cytotoxicity, hits mostly cytotoxic; HepG2 CAGA-GFP viability, ATP luminescence, 18 h
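CellTiter-Glo luminescence gave cytotoxicity after 18 hours at 37 degrees C. The cells were HepG2 CAGA-GFP in 1% FBS DMEM, stimulated with 500 pg/mL TGF-beta after compound addition. %Activity was normalised to no-cell wells (complete cell-killing) and DMSO (no toxicity), and curves were fitted and classified.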
ATXN2 expr inh – Primary qHTS for Inhibitors of ATXN expression | HEK-293 ATXN2-luciferase reporter, luminescence, 24 h | Potency, µM (highest dose often 57 µM), for the others: at the top dose activity change, negative = inhibition, hits mostly inhibitors | hit rate 0.72% among 360,000; further: on the % scale 0 is the no-effect control and ±100 the full control effect; nearly all actives have a fitted effect of over 55% in size
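qHTS (up to 57 uM final) was run with 24 h compound exposure of reporter cells at 37 °C. Each well was multiplexed: SteadyGlo luminescence measured ATXN2-luciferase expression after a fluorogenic Gly-Phe-AFC viability readout (25 uM final).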
HTT cytoprotect – qHTS Multiplex Assay to Identify Dual Action Probes in a Cell Model of Huntington: Cytoprotection (ATP) | PC12 HTT-Q103 induced, cytoprotection, ATP luminescence, 40 h | Potency, µM (doses to about 56.4 µM), for inactives: cytoprotection (ATP increase), actives largely listed as activators | hit rate 0.14% among 230,000; further: % of control where 0% means no effect; nearly all actives have a fitted effect of over 45% in size
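Cells were plated at 1500 per well in phenol red-free DMEM with 5% equine and 5% calf serum. Tebufenozide (100 nM final) and compounds were added, then ATPlite reagent, and luminescence was read.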
TGFb SMAD3 inh – qHTS for Inhibitors of TGF-b; HepG2 CAGA-GFP TGF-b/SMAD3 reporter, GFP fluorescence, 18 h; TGF-beta stimulated, 500 pg/mL final; Potency, µM (top dose mostly 46.1 µM), without a hit: at the top dose activity, negative = inhibition, actives largely listed as inhibitors; hit rate 1.2% among 410,000; AID 588855, 2011; further: on the % scale 0 is the no-effect control and ±100 the full control effect; nearly all actives have a fitted effect of over 65% in size
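HEPG2 CAGA-GFP cells (1000/well, DMEM with 1% FBS) were pre-incubated 2 h at 37 degrees C, given compound by pin tool, then stimulated with TGF-beta at 500 pg/mL final for 18 h before per-cell GFP fluorescence imaging.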
HttQ103 aggreg – qHTS Multiplex Assay to Identify Dual Action Probes in a Cell Model of Huntington: Aggregate Formation (GFP); PC12 HttQ103-GFP aggregates, Acumen cytometry, 40 h; Potency, µM (titrated, usually from 46.1 µM), for the others: at the top dose activity change, negative = inhibition, most hits filed as inhibitors; hit rate 1.1% among 220,000; AID 1688, 2009; further: on the % scale 0 is the no-effect control and ±100 the full control effect; nearly all actives have a fitted effect of over 60% in size
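Steps: seed 1500 PC12 HTTQ103-GFP cells/well; add tebufenozide, 100 nM final; add compound titration; add ATPLite reagent; quantify GFP aggregates by laser scanning cytometry.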
* = called active by the depositor; i = inactive; ? = inconclusive; · = no result shown; [ ] = remark or other dose. Most compounds without a hit are left out; they make up all but 2.8% or so of the library. The call rests on the fitted dose curve; in most records, active means well fitted curve in the direction sought with a large enough effect; inconclusive means small, poorly fitted or top-dose-only effect, or another doubt; inactive means no such curve, though single readings can be large; an effect the other way counts as inactive or inconclusive. Potency means the concentration at half of the fitted maximal effect.

SMILES | S2 tox | HepG2 tox | ATXN2 expr inh | HTT cytoprotect | TGFb SMAD3 inh | HttQ103 aggreg
O=S(=O)(c1ccccc1F)N1CCN(Cc2cc3c(cc2O)OCO3)CC1 | i | 4µM* | · | · | -27% | ·
Cc1cc(OC(C)C(=O)NNC(=O)Nc2ccc(F)cc2F)cc(C)c1Cl (stereo unspecified) | i | -31% | 9% | · | 16µM* | ·
COc1ccc(-n2c(C)c(C(C)=O)c3cc(O)ccc32)cc1 | i | 3% | · | -10%[10 µM] | 9% | 0.32µM*
COc1ccc2c(c1)c(CC(=O)NCc1ccc3c(c1)OCO3)c(C)n2C(=O)c1ccc(Cl)cc1 | · | · | · | -22% | · | ·
Cc1nc(NCc2ccco2)c(C#N)c2c1COC(C)(C)C2 | i | 7% | -12% | -14% | 0% | 3%
CCCCOc1ccc(Br)cc1CSC(=N)N | ? | -101% | ? | · | 20µM* | ?
COc1cccc(CNCc2ccc(OC)cc2OC)c1 | i | 1% | 8% | · | -14% | ·
Cc1ccc2nc(-c3ccc(SCC(=O)Nc4nnc(C)s4)nc3)[nH]c2c1 | · | 13µM* | ? | -17%[10 µM] | 11µM* | 16µM*
O=C(N/N=C(\c1ccccc1)c1ccccn1)c1cccc([N+](=O)[O-])c1 | ? | -1% | · | -139% | ? | 6.3µM*
COc1cc(OC)cc(C2=Cc3ccccc3C(CC(C)=O)N2c2ccc(C#CC3(N)CCCCC3)cc2)c1 (stereo unspecified) | 28µM* | · | ? | · | · | ·
CSc1ccc(C(=O)C2CCCN(C(=O)c3ccsc3)C2)cc1 (stereo unspecified) | ? | -28% | · | 22%[10 µM] | -28% | 14%[9.22 µM]
O=C(CN1C(=O)c2ccccc2S1(=O)=O)c1ccccc1 | i | 6% | 14µM* | -35% | 0% | -13%
CCOC(=O)C1CCN(c2ncnc3cc(OC)c(OC)cc23)CC1 | i | -3% | -5% | 23%[10 µM] | 13% | 14%[9.22 µM]
CC1CC(C)CN(CCCNS(=O)(=O)c2cc(Br)cc3c2N(C(=O)C2CC2)CC3)C1 (stereo unspecified) | i | 4µM* | -16% | · | 11% | ·
S=C(Nc1ccccc1)N1CCCCCC1 | i | -1% | 4% | -4% | -1% | 11%
CCCc1[nH]n(-c2nc3ccccc3s2)c(=O)c1C=NCCCOC | i | -46% | 11% | 11%[10 µM] | -18% | 16%[9.22 µM]
Cn1c(=O)c2c(nc(Oc3ccc(-c4ccccc4)cc3)n2C)n(C)c1=O | i | -2% | 5% | -11% | -6% | 2.8µM*
O=C(Nc1ccc(Br)cc1F)c1cnn2c1NC(=C1CC1)C=C2C(F)F | · | 22% | · | · | 25% | ·
O=S(=O)(NCC(c1cccs1)S(=O)(=O)c1ccccc1)c1ccc(F)cc1 (stereo unspecified) | · | -59% | · | · | 4µM* | ·
OC1CC2CCC(C1)N2CCCN1c2ccccc2Sc2ccc(Cl)cc21 (stereo unspecified) | 16µM* | 22µM* | 11µM* | · | ? | ·
COC(=O)Cc1ccc(NC(=O)c2ccc(C(C)(C)C)cc2)cc1 | i | -30% | 0.79µM* | -69%[10 µM] | 9% | 9%
c1cc(CN2CCCNCCNCCCNCC2)ccc1CN1CCCNCCNCCCNCC1 | · | · | 6% | · | · | ·
COc1ccccc1OCC(=O)OC/C(O)=C(\C#N)c1nc2ccccc2[nH]1 | 3.2µM* | 2% | · | -16%[10 µM] | -11% | 7%
COc1ccc(SCC(Cc2ccccc2)N2CCN(CC(C)C)CCC2=O)cc1 (stereo unspecified) | · | -30% | · | · | ? | ·
CC(C)CCOc1ccc(CC(=O)NO)cc1 | · | -22% | · | · | 7% | ·
SMILES | S2 tox | HepG2 tox | ATXN2 expr inh | HTT cytoprotect | TGFb SMAD3 inh | HttQ103 aggreg
Cc1ccc(C)c(NC(=S)NCCSc2ccc(Cl)cc2)c1 | i | -5% | -23% | 0%[0.074 µM] | ? | -14%
Cc1ccc[n+](CC(=O)Nc2cc(C(F)(F)F)ccc2Cl)c1 | i | 5% | -7% | 0%[10 µM] | 6% | ?
Cc1ccc2[nH]c(=O)c(CN(CCO)Cc3nnnn3Cc3ccccc3)cc2c1 | · | 4% | · | · | 0% | ·
OC1CCN(Cc2ccc3c(c2)CN(C/C=C/c2ccco2)CCO3)CC1 | i | · | · | · | · | ·
CC(C)Nc1ncnc2c1cnn2Cc1ccc(Cl)cc1 | i | -1% | · | · | -5% | ·
O=C(COCC(=O)Nc1cccc(C(F)(F)F)c1)Nc1cccc(C(F)(F)F)c1 | i | 22µM* | -14% | -4% | -20% | -15%
O=C(Nc1cccc(OC(F)(F)F)c1)C1Cc2c(-c3ccccc3Oc3ccccc3)ccnc2O1 (stereo unspecified) | i | -32% | -24% | · | 11µM* | ·
COc1cc(-c2cc3nc(NCc4cccc(Cl)c4)ccn3n2)cc(OC)c1OC | ? | -56% | 13µM* | · | ? | ·
Cc1ccc(Cc2c(C3CCCCC3)nc3c4ccccc4ccn23)cc1 | i | -35% | 145% | · | -2% | ·
CC1CCC(C(C)C)C(OC(=O)COC(=O)c2cccn2C)C1 (stereo unspecified) | i | -78% | 1% | 3% | -1% | -6%
O=C1C=C(O)c2c(O)cccc2C1=O | · | · | · | -16%[10 µM] | · | -26%[9.22 µM]
C#CCOCCOCCOCCNc1nc(N2CCN(C(=O)CCCCCCCCCCNC(=O)[C@H]([C@@H](C)CC)n3cc(CCCCN=C(N)N)nn3)CC2)nc(N2CCN(C(=O)CCCCCCCCCCNC(=O)[C@H](CCCCN)n3cc(C)nn3)CC2)n1 | 20µM* | 11µM* | 25µM* | · | 16µM* | ·
O=C(C=Cc1ccccc1)c1cccs1 | ? | -63% | 26% | · | 11µM* | ·
O=C(Nc1ccc(OC(F)F)c(Cl)c1)c1cccc(OC(F)F)c1 | i | -44% | 4% | -90% | ? | 4µM*
